Measurements taken from PubChem BioAssay (NCI).
Several values for one entry are separate records, joined by “and”; a condition that tells them apart may be missing. Equal entries are not always repeated. Compounds without any hit were thinned out: in the full panel of roughly 79,000, 15% have a hit. Activity calls are given as the source filed them. Rule as the data show it: active = growth inhibition above about 70%; inactive = the rest.

Key:
[1] = NCI Yeast Anticancer Drug Screen. Data for the rad50 strain (AID 155);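 also: 0% = growth of vehicle-only cultures of the same strain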; details: S. cerevisiae rad50 strain growth inhibition; at 50.0 µM; active compounds read high
Procedure, shortened: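 DNA repair mutant yeast, compound exposure, growth read-out; inhibition is taken relative to vehicle.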

[2] = NCI Yeast Anticancer Drug Screen. Data for the mec2-1 strain (AID 157); details: S. cerevisiae mec2-1 strain, at 50.0 µM, active compounds read high
Procedure, shortened: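 Vehicle-treated cultures served as reference for growth inhibition of compound-exposed mec2-1 yeast.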

[3] = NCI Yeast Anticancer Drug Screen. Data for the sgs1 mgt1 strain (AID 161);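 also: 0% = growth of cultures given vehicle only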; details: S. cerevisiae sgs1 mgt1 strain, at 50.0 µM, active compounds read high
Procedure, shortened: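 Inhibition of yeast growth, normalised to vehicle-treated controls, is reported for a strain bearing genetic alterations in DNA damage repair.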

[4] = NCI Yeast Anticancer Drug Screen. Data for the cln2 rad14 strain (AID 165);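 also: 0% = growth equal to vehicle treated cultures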; details: S. cerevisiae cln2 rad14 strain, at 50.0 µM, active compounds read high
Procedure, shortened: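 Each compound was tested on cln2 rad14 yeast. Inhibition of growth was calculated against vehicle-exposed controls.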

[5] = NCI Yeast Anticancer Drug Screen. Data for the bub3 strain (AID 167); details: S. cerevisiae bub3 mutant strain, at 50.0 µM, active compounds read high
Procedure, shortened: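 In this screen, a yeast mutant lacking normal mitotic checkpoint function is challenged with compound. Relative growth versus vehicle gives the inhibition value.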

[6] = NCI Yeast Anticancer Drug Screen. Data for the mlh1 rad18 strain (AID 175); details: S. cerevisiae mlh1 rad18 strain growth inhibition; at 50.0 µM; active compounds read high
Procedure, shortened: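 Vehicle-treated cultures served as the reference for growth inhibition in a yeast strain carrying DNA damage repair alterations exposed to each compound.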

SMILES | growth inhibition [1] | growth inhibition [2] | growth inhibition [3] | growth inhibition [4] | growth inhibition [5] | growth inhibition [6]
CCCCCCCCCCCCCCC(=O)[O][Hg][c]1ccccc1 | 99.2% (active) | 98.9% (active) | 99.5% (active) | 99% (active) | 99.2% (active) | 99.1% (active)
O=C(Nc1cc(S(=O)(=O)F)ccc1Cl)Oc1ccc([N+](=O)[O-])cc1 | 17.4% (inactive) | 53.2% (inactive) | 38.3% (inactive) | 11.3% (inactive) | 20.1% (inactive) | 32.5% (inactive)
N.N.N.N.[Co+3].[O-][Cl+3]([O-])([O-])[O-].[OH3+].[OH3+] | -25.4% (inactive) | -1.15% (inactive) | -22.3% (inactive) | 13.9% (inactive) | -6% (inactive) | -13.6% (inactive)
CCCCSP(=S)(SCCCC)c1ccc(Cl)cc1 | 30.7% (inactive) | 9.4% (inactive) | 13.8% (inactive) | 17.6% (inactive) | 19% (inactive) | 14.2% (inactive)
CCN(CCCl)c1cc(C(N)=O)c([N+](=O)[O-])cc1[N+](=O)[O-] | -1.25% (inactive) | -8.7% (inactive) | 9% (inactive) | 3.8% (inactive) | 5.25% (inactive) | -19.6% (inactive)
CC(Cl)CN1COc2ccc3ccc4c(c3c2C1)CN(CC(C)Cl)CO4 (stereo not drawn) | 29.1% (inactive) | 14.4% (inactive) | 28.4% (inactive) | -17.9% (inactive) | 6% (inactive) | 34.1% (inactive)
Cc1cccc(NC(=O)C(=O)C2C(=O)NC(=O)NC2=O)c1C | 0.7% (inactive) | 13.8% (inactive) | -14% (inactive) | 7.25% (inactive) | 20.2% (inactive) | 12.2% (inactive)
COc1ccc(CC2c3cc(OC)c(OC)cc3CCN2C)cc1OC (stereo not drawn) | -3.6% (inactive) and -11.2% (inactive) | -5.2% (inactive) and -18.4% (inactive) | -8.1% (inactive) and -8.4% (inactive) | -5% (inactive) and 13.1% (inactive) | 12.7% (inactive) and -3.45% (inactive) | 8.4% (inactive) and 1.7% (inactive)
